Screening results: PubChem BioAssay, National Center for Advancing Translational Sciences (NCATS)
POLH inh: inhibitors of human DNA polymerase eta; 1.2% of 390,000 active; recombinant Pol eta, fluorescent DNA replication assay; Potency, µM (highest dose often 114 µM), hits mostly inhibitors; Q9Y253; AID 588591
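Fluorescent replication assay: 50 nM final substrate added after a 15 min room-temperature compound preincubation with 10 nM enzyme. Signal taken at 0 min and again at 10 min.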
POLB inh: blocks human DNA polymerase beta activity; P06746; Pol beta primer extension/strand displacement, fluorescence kinetic; Potency, µM (highest dose often 114 µM), usual class: inhibitors; 1.3% of 340,000 active
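Reaction started by 50 nM substrate onto compound-treated Pol beta (10 nM, 15 min preincubation, room temperature); plates read at 0 min and 10 min. Normalized concentration-effect data fitted by four-parameter Hill equation.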
L3MBTL1 block: inhibitors of human L3MBTL1; AID 485360; 0.66% of 230,000 active; Q9Y468; Potency, µM (series often up to 57.1 µM), usual class: inhibitors; AlphaScreen L3MBTL1–H3K9me1 peptide binding; note: nearly all actives have a fitted effect of over 60% in size
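AlphaScreen proximity signal between nickel-chelate acceptor and streptavidin donor beads (final 10 ug/mL) reports binding of 50 nM L3MBTL1 to 75 nM biotin-H3 K9me1 peptide; complex incubated with compounds 30 min at room temperature; cefsulodin titration as control.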
Pol iota inh: inhibitors of human DNA polymerase iota. 1% of 390,000 active. Potency, µM (highest dose often 115 µM), actives largely listed as inhibitors. Pol iota fluorescent replication assay, 10 min. Q9UNA4
Target sequence (Q9UNA4 whole entry, looked up): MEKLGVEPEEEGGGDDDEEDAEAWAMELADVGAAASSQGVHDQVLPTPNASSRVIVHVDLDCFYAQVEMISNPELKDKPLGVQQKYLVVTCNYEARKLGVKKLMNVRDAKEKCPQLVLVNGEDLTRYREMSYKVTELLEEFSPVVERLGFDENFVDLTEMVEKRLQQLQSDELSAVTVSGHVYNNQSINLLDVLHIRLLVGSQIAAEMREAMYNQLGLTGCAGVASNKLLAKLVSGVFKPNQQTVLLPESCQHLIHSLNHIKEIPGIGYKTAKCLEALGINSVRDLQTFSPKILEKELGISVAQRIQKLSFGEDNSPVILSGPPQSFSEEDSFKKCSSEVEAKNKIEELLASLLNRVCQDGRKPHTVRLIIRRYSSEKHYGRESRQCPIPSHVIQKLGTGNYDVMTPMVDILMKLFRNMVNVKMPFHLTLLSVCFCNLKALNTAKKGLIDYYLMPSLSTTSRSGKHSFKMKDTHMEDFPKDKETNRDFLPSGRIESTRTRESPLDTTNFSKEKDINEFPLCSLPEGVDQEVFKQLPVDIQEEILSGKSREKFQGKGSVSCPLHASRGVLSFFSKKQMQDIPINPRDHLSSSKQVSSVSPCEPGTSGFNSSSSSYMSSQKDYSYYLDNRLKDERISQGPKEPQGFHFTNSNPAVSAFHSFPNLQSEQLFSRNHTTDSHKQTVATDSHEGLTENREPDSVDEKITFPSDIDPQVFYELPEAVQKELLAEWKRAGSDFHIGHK
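Pol iota at 10 nM preincubated 15 min with compounds at room temperature; reaction started with fluorescent substrate, 50 nM final. Fluorescence read kinetically at 0 and 10 min; buffer-only wells as negative control.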
POLK inh: inhibitors of human DNA polymerase kappa; Potency, µM (titrated, usually from 107 µM), actives largely listed as inhibitors; 0.53% of 400,000 active; purified Pol kappa, fluorescent DNA synthesis assay, 10 min; Q9UBT6
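10 nM Pol kappa preincubated 15 min at room temperature with compounds, then reaction started with substrate at 50 nM final. Fluorescence read kinetically at 0 and 10 min; buffer-only wells served as negative control.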
Of the large screens only hits and unclear results are named; the others gave an inactive call. Shown are actives, neighbours in structure and some others; about 2.4% of the full set was active somewhere. Calls come from the whole dose curve; as a rule, active = well fitted curve in the direction sought with a large enough effect; inconclusive = small, poorly fitted or top-dose-only effect, or another doubt; inactive = no such curve, though single readings can be large; an effect the other way counts as inactive or inconclusive.

Nc1cccc2c(O)cccc12	none (no result: POLB inh, L3MBTL1 block)
Cc1ccc(N2C(=O)/C(=C/N3CCN(C(=O)c4ccco4)CC3)C(=O)NC2=S)cc1C	Pol iota inh 17.8µM
O=S(=O)(O)c1cc(N=C=S)ccc1/C=C/c1ccc(N=C=S)cc1S(=O)(=O)O	POLK inh 35.5µM (no result: POLH inh, POLB inh, L3MBTL1 block, Pol iota inh)
Cc1cccn2c(=O)cc(COc3cccc(NC(=O)COc4ccc(F)cc4)c3)nc12	POLH inh inconclusive (no result: L3MBTL1 block)
Cc1cccc(N(C)S(=O)(=O)c2cc(-c3cnc(C4CC4)o3)ccc2C)c1	Pol iota inh inconclusive (no result: POLH inh, L3MBTL1 block)
O=c1[nH]c(=S)[nH]c(O)c1N=Nc1ccc(SC(F)F)cc1	Pol iota inh inconclusive
Cc1cc(C=C2C(=O)N(C)C(=S)N(C)C2=O)c(C)n1-c1ccncc1	POLH inh 35µM, POLB inh inconclusive
On1ccccc1=S	Pol iota inh inconclusive (no result: POLB inh)
COc1cccc2c1C(=O)c1c(O)c3c(c(O)c1C2=O)C[C@@](O)(C(=O)CO)C[C@@H]3O[C@H]1C[C@H](N)[C@H](OC2CCCCO2)[C@H](C)O1 (some centres not stated)	Pol iota inh inconclusive, POLK inh 10µM (no result: POLH inh, POLB inh, L3MBTL1 block)
Oc1ccc(/C=N/NP(=S)(c2ccccc2)c2ccccc2)c(O)c1O	POLH inh inconclusive, POLB inh 14.1µM, Pol iota inh inconclusive (no result: L3MBTL1 block)
O=C(O)c1cc[c]([Hg][Cl])cc1	POLB inh 14.1µM, Pol iota inh 1.78µM
CC(C)OCCCNC(=O)c1c(N)n(CC2CCCO2)c2nc3ccccc3nc12 (configuration not stated)	POLB inh inconclusive, Pol iota inh 7.08µM
COC(C(=O)C(O)C(C)O)C1Cc2cc3cc(OC4CC(OC5CC(O)C(OC)C(C)O5)C(OC(C)=O)C(C)O4)c(C)c(O)c3c(O)c2C(=O)C1OC1CC(OC2CC(OC3CC(C)(O)C(OC(C)=O)C(C)O3)C(O)C(C)O2)C(O)C(C)O1 (configuration not stated)	POLK inh 21µM (no result: POLH inh, POLB inh, L3MBTL1 block, Pol iota inh)
CCCNC(=O)c1c(N)n(CC2CCCO2)c2nc3ccccc3nc12 (configuration not stated)	none
O=C1NC(=O)N(c2ccc3c(c2)OCO3)C(=O)/C1=C\c1ccc(-c2ccccc2C(=O)O)o1	POLH inh 10µM, POLB inh 10µM, L3MBTL1 block inconclusive, Pol iota inh 20µM, POLK inh 79.4µM
COc1ccc(C(=O)O)cc1OC	none (no result: POLB inh, L3MBTL1 block)
CC[C@@]1(O)C(=O)OCc2c1cc1n(c2=O)Cc2cc3c(O)cccc3nc2-1	POLK inh 30µM (no result: POLH inh, POLB inh, L3MBTL1 block, Pol iota inh)
C[C@H](CCC(=O)O)[C@H]1CC[C@@H]2[C@H]3[C@@H](CC[C@@]21C)[C@]1(C)CC[C@H](O)C[C@@H]1C[C@@H]3O	none (no result: POLH inh, POLB inh, L3MBTL1 block, Pol iota inh)
COc1ccc(C(=O)Nc2ccccc2C(=O)NC(C(=O)NCc2ccco2)C(C)C)cc1 (configuration not stated)	POLH inh 8.9µM
CCOc1cc(OP(=S)(OC)OC)nc(CC)n1	none (no result: POLH inh, POLB inh, L3MBTL1 block, Pol iota inh)
C1=C(c2c[nH]c3ccccc23)CCN(Cc2ccccc2)C1	none (no result: L3MBTL1 block)
O=C(Cn1c(=O)oc2ccccc21)NCCc1ccccc1	none (no result: L3MBTL1 block)
COc1ccc(Cn2c(N)c(C(=O)NCc3ccco3)c3nc4ccccc4nc32)cc1	POLH inh inconclusive, POLB inh 56.2µM, Pol iota inh inconclusive
CC(N)C(=O)NCC(=O)NC1CSSCC(C(=O)O)NC(=O)C(CO)NC(=O)C(C(C)O)NC(=O)C(Cc2ccccc2)NC(=O)C(C(C)O)NC(=O)C(CCCCN)NC(=O)C(Cc2c[nH]c3ccccc23)NC(=O)C(Cc2ccccc2)NC(=O)C(Cc2ccccc2)NC(=O)C(CC(N)=O)NC(=O)C(CCCCN)NC1=O (configuration not stated)	none (no result: POLH inh, POLB inh, L3MBTL1 block, Pol iota inh)
Cc1cccc(C(=O)Nc2nnc(SCC(=O)NCc3ccco3)s2)c1	none (no result: POLB inh, L3MBTL1 block)
CN(CC(=O)NC(=O)NCc1ccco1)CC(=O)Nc1ccccc1Cl	POLH inh inconclusive, L3MBTL1 block inconclusive, Pol iota inh 50.1µM, POLK inh inconclusive
Oc1ccccc1O	POLH inh inconclusive, POLB inh 39.8µM, L3MBTL1 block 17.8µM, Pol iota inh 79.4µM, POLK inh 50.1µM
Cc1ccc(-n2nc3c(=O)n(CC(=O)NCC(C)c4ccccc4)nc(C)c3c2C)cc1 (configuration not stated)	none (no result: L3MBTL1 block)
C=CCN(CC(=O)c1sc(C(=O)OCC)nc1C)c1cccc(Br)c1	none (no result: POLB inh, L3MBTL1 block)
Cc1ccc(N2C(=O)NC(=O)/C(=C\c3ccc([N+](=O)[O-])o3)C2=O)cc1	POLB inh inconclusive, L3MBTL1 block 3.55µM (no result: POLH inh, Pol iota inh, POLK inh)
CCCCn1c(NC(=O)c2ccco2)c(C(=O)OCC)c2nc3ccccc3nc21	POLH inh inconclusive
O=C(NCc1ccc2c(c1)CCN2C(=O)c1ccccc1)Nc1cccc(C(F)(F)F)c1	POLH inh inconclusive (no result: L3MBTL1 block)
COc1cc(C(c2c(C)[nH]n(-c3ccccc3)c2=O)c2c(C)[nH]n(-c3ccccc3)c2=O)cc(OC)c1OC	POLB inh inconclusive
CC1CCN(C(=O)c2ncn(C)c2C(=O)N2CCC(C)CC2)CC1	Pol iota inh inconclusive (no result: POLB inh)
NC(Cc1cc(O)c(O)cc1O)C(=O)O (configuration not stated)	POLH inh 0.282µM, POLB inh 0.112µM, L3MBTL1 block 0.159µM, Pol iota inh 0.398µM, POLK inh 0.67µM
NC(N)=N/N=C/c1cn(-c2ccccc2)nc1-c1cccs1	POLB inh 28.2µM
CN1CC=C(c2c[nH]c3ccccc23)CC1	POLB inh inconclusive, L3MBTL1 block 32µM
Cn1c(SCc2nc3cc(C(=O)O)ccc3c(=O)[nH]2)nnc1C(F)(F)F	none
COc1ccc(NC(=O)CSc2oc(-c3cccs3)nc2S(=O)(=O)c2ccccc2)c(OC)c1	Pol iota inh inconclusive (no result: L3MBTL1 block)
C/C(CC(=O)Nc1cc(C)ccn1)=N\NC(=O)c1ccncc1	none (no result: L3MBTL1 block)
C=CCOc1ccc(CC2C(=O)N(C)C(=O)N(C)C2=O)cc1	POLH inh 15.8µM, POLB inh inconclusive, Pol iota inh inconclusive
CC(C)C[C@H]1C(=O)N2CCCC2[C@]2(O)O[C@](NC(=O)[C@@H]3C=C4c5cccc6[nH]cc(c56)CC4N(C)C3)(C(C)C)C(=O)N12 (some centres not stated)	L3MBTL1 block inconclusive, Pol iota inh inconclusive, POLK inh inconclusive
CCC(CO)NC(=O)[C@@H]1C=C2c3cccc4[nH]cc(c34)C[C@H]2N(C)C1 (some centres not stated)	POLH inh inconclusive, Pol iota inh 31.6µM (no result: L3MBTL1 block, POLK inh)
CCOC(=O)Nc1ccc(NCc2ccc(F)cc2)nc1N	POLH inh 28.2µM, L3MBTL1 block inconclusive, Pol iota inh 3.98µM
